Hit rate of the full screen: of about 190,000 compounds, about 1,300 (0.68%) were called active. No stated cut-off is given here; in the data, active means inhibition above about 50%; inactive means the rest. Many of the other results were omitted from the sample, so actives are more common in it than they were.

As usually defined, the inhibition is the relative decrease from the control value, in per cent.

For this experiment, the target named is Mannose-6-phosphate isomerase (Homo sapiens) (UniProt P34949). The experiment can be described thus: MPI inhibition at elevated mannose 6-phosphate – biochemical, fluorescence intensity, high mannose 6-phosphate, primary screen (AID 1220). As to conditions: recombinant PMI enzyme, coupled fluorescence intensity; at 20 µM; active compounds read high.
Mannose-6-phosphate isomerase (Homo sapiens), sequence (P34949 whole entry, looked up): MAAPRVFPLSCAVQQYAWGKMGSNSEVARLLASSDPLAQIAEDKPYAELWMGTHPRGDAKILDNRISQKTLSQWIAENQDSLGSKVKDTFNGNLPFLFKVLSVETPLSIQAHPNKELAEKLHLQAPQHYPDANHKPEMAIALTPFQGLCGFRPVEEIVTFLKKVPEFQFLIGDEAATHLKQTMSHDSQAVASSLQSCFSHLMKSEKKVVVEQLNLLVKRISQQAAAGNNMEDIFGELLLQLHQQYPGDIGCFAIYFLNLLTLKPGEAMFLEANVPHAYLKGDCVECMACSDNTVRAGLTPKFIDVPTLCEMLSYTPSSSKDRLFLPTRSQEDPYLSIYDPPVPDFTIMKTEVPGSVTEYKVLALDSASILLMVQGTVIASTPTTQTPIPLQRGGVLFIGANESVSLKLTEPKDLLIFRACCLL
With `c1ccc(-n2cccc2CNC2CCCCC2)cc1`, the inhibition is -4.6% (inactive).

Consider `COCCCNC(=O)c1cc(C(=O)c2c(-c3c(Cl)cccc3Cl)noc2C)c[nH]1`, for which the inhibition was -2.4% (inactive). For `COc1ccc(N/C=C(\C(C)=O)c2ccc(OC)c(OC)c2)cc1OC` the value was 42.8% (inactive). For `CCCC1=[N+](CC(C)=O)CCn2c(C)ccc21` the value was -7.3% (inactive); for `COc1ccc(S(=O)(=O)N2CCSC2c2ccc(OC)c(OC)c2)cc1` (configuration not stated), -17.1% (inactive); for `Cc1cccc(N2CCN(C(=O)c3ccc(CNc4c(N5CCC(C)CC5)c(=O)c4=O)cc3)CC2C)c1` (configuration not stated), 4.9% (inactive). For `COc1c2ccoc2c(OC[C@@H](O)C(C)(C)OC)c2oc(=O)ccc12` the value was 9.3% (inactive); for `Cc1cc(C)c2cc(CNC3CCCC3)c(Cl)nc2c1`, 3.4% (inactive); for `CCn1cc(C(=O)NC(=S)Nc2cccc(O)c2)cn1`, 0.6% (inactive). For `COC(=O)c1cccc(C(=O)Nc2ccc(F)cc2)n1`, the inhibition was 2.8% (inactive). For the compound `Cc1cccc(C=Nc2ccc3c4c(cccc24)CC3)c1O`, the inhibition was 45.4% (inactive). For `CCc1ccc(C(=O)CN2C(=O)C(C)N(c3ccc(C)cc3)C2=O)cc1` (configuration not stated) the value was 4.9% (inactive); for `CC(=O)OCCCNc1cc(SCc2ccco2)c2nonc2c1[N+](=O)[O-]`, 40.1% (inactive); for `CCOC(=O)N1CCN(C(=S)Nc2cccc(C)c2C)CC1`, 8.4% (inactive). For the compound `CCOc1cc(N2CCOCC2)c(OCC)cc1NC(=O)CN1CCCC1`, the inhibition is 20.8% (inactive).

As for `COc1ccc(C(=O)N2CCN(Cc3ccccc3C)CC2)cc1OC`, the inhibition is -3.6% (inactive). For `COC(=O)/C=C1/N/C(=N\c2nc(C)cc(C)n2)N(c2ccccc2)C1=O`, the inhibition is 13.3% (inactive). For `Cc1cc(N2CCN(C)CC2)nc2ccc(NC(=S)NCCCN3CCc4ccccc4C3)cc12`, the inhibition was 58.5% (active).

As for `Cc1ccsc1/C=N/N=C1\C(=O)Nc2ccccc21`, the inhibition is 5.3% (inactive). For the compound `CCOc1ccc(NC2CCN(C(C)=O)CC2)cc1`, the inhibition is 33.1% (inactive). As to `N#CCCCN1C(=O)C(O)(CC(=O)c2ccc3c(c2)OCCO3)c2ccccc21` (configuration not stated), the inhibition was 11.1% (inactive).

With `CCOC(=O)C1=C(CSc2nccn2C)NC(=O)NC1c1cc(C)ccc1C` (configuration not stated), the inhibition was -2% (inactive). As to `CCC(CC)N=C1NS(=O)(=O)c2cc([N+](=O)[O-])ccc21`, the inhibition is -4.3% (inactive). With `Cc1ccc(OCC(=O)c2cc(C)n(-c3ccccc3)c2C)c([N+](=O)[O-])n1`, the inhibition is 21.3% (inactive). `CCOC(=O)Cn1c(=O)oc2cc(S(=O)(=O)Nc3ccc(F)cc3)ccc21`: the inhibition was -4.3% (inactive).

For `Cc1cccc(COCC(CC(C)C)N2CCN(C(=O)c3ccc(C(F)(F)F)cc3)CCC2=O)c1` (configuration not stated), the inhibition was -9% (inactive).

With `CC(=O)C1=C(C)OC(N)=C(C#N)C1c1cccc([N+](=O)[O-])c1` (configuration not stated), the inhibition was 56.7% (active). With `COc1ccc(NC2CC(=O)N(C(C)C)C2=O)cc1` (configuration not stated), the inhibition was 8.8% (inactive). For `CC(=Nc1ccccc1C)C1=C(O)CSC1=O`, the inhibition is -8.7% (inactive). Turning to `CCOc1cc(NC(=S)Nc2cccc(OC)c2)c(OCC)cc1NC(=O)c1ccc(C)cc1`, the inhibition was 55.1% (active). Consider `COc1ccc2[nH]c(=O)c(CNc3ccc(C)c(C)c3)cc2c1`, for which the inhibition is 48.9% (inactive). For `COc1ccc2ccccc2c1C1CC(=O)N2CN(C)CSC2=C1C#N` (configuration not stated), the inhibition is 68.7% (active). As to `CCc1cccc(NC(=O)CS(=O)Cc2nc(-c3ccc(C)cc3)oc2C)c1` (configuration not stated), the inhibition was 6.8% (inactive). As for `CCCCN1C(=O)C(O)=C(C(C)=O)C1c1ccccc1` (configuration not stated), the inhibition was -7.7% (inactive).

On to `COc1ccc(O[C@H]2C=C[C@@H](c3ccccc3)O[C@@H]2COC(=O)CC/C(C)=N/OC[C@@H](O)COCc2ccco2)cc1`, for which the inhibition was 19.3% (inactive). In the case of `CCc1ccc(S(=O)(=O)ON2C(=O)c3ccccc3C2=O)cc1`, the inhibition was -11.4% (inactive). For the compound `CCOC(=O)C1(Cc2ccc(OC)cc2)CCN(C(=O)CN2CCN(CC)CC2)CC1`, the inhibition was 12.7% (inactive). For `Cn1c(/N=C/c2cc(Cl)ccc2O)nc2ccccc21` the value was 49.3% (inactive).

`C[C@@H]1NC(=O)[C@H](CCCN=C(N)N)NC(=O)c2cc([N+](=O)[O-])cc(I)c2OCC[C@@H](C(N)=O)NC1=O`: the inhibition was -20.7% (inactive).

In the case of `O=S(=O)(Cc1ccccc1Cl)N1CCCC1`, the inhibition is 8.9% (inactive).

As for `Cc1ccc(C)c(NC(=S)/C(=C(\[O-])c2ccc(Cl)s2)[n+]2ccccc2)c1`, the inhibition was 26.5% (inactive). For the compound `CCOC(=O)c1c(-c2ccncc2)csc1N`, the inhibition was 23.1% (inactive). For the compound `COc1ccc(Cn2c(N)c(C#N)c3nc4ccccc4nc32)cc1`, the inhibition is 15.1% (inactive). For `Cc1ccc(Oc2nc(-c3cccnc3)nc3ccccc23)c([N+](=O)[O-])n1`, the inhibition is 8.5% (inactive). With `CNC[C@H](O)c1cccc(O)c1`, the inhibition was -2.7% (inactive).

For the compound `COc1ccc(CN2CCNC(=O)C2CC(=O)N2CCCCO2)c(OC)c1` (configuration not stated), the inhibition is 27.5% (inactive). Regarding `Cc1ccc(NCC(=O)N=Nc2c(O)n(C)c3ccccc23)cc1`, the inhibition was -2.1% (inactive). Turning to `CN(CC(=O)N1CCCc2c1c(=O)oc1ccc(O)cc21)Cc1ccccc1`, the inhibition is 3.3% (inactive). `COc1ccc(S(=O)(=O)Nc2ccc(O)c(Sc3ncn[nH]3)c2)cc1`: the inhibition was 13% (inactive). Consider `COC(=O)C1=C(C(=O)OC)SC(=C2C(=S)C(C)(C)N(C(=O)CC(C)C)c3ccccc32)S1`, for which the inhibition was 33% (inactive). For `O=[N+]([O-])c1ccccc1Nc1ccccc1` the value was -3.7% (inactive); for `COc1cc(OC)cc(-c2nc(-c3cccs3)no2)c1`, 10.1% (inactive); for `CCc1nc(Nc2ccc3c(c2)OCO3)c2oc3ccccc3c2n1`, 23% (inactive). Consider `OC1(c2cccs2)CN(c2ccccc2)C2=[N+]1CCCC2` (configuration not stated), for which the inhibition is -12% (inactive). Regarding `Cn1c(CN2CCCCC2)nc2cc(NC(=O)c3ccc(F)cc3)ccc21`, the inhibition was 10.4% (inactive). The result for `O=C1c2cccc3cccc(c23)C(=O)N1c1nccs1` reads 8.2% (inactive). On to `CCn1c(COc2ccccc2)nnc1SCC(=O)Nc1cc(C)ccc1OC`, for which the inhibition is 8.3% (inactive). The result for `CN1CCN(C(=O)C2=C[C@@H](c3ccc(C(F)(F)F)cc3)C[C@@H](OCCCCO)O2)CC1` reads 1.4% (inactive).

With `CC(=O)Nc1ccc(NC(=O)CCC(=O)OCC(=O)c2ccc(C)c([N+](=O)[O-])c2)cc1`, the inhibition was -5.6% (inactive). Regarding `O=C(N/N=C/c1ccc(-c2cccc([N+](=O)[O-])c2)o1)[C@H]1C[C@@H]1c1ccccc1`, the inhibition is 8.6% (inactive). As for `Oc1ccc(N=Cc2ccc(O)c(O)c2)cc1`, the inhibition is 52.6% (active). Turning to `COc1cc2nc3c4ccccc4n(CC#N)c3nc2cc1OC`, the inhibition was -0.4% (inactive). Turning to `O=C1CCCC/C1=C\Nc1ccc(O)cc1`, the inhibition is 25% (inactive). For the compound `CO/N=C/CC(=O)c1cnc(-c2ccc(Cl)cc2)s1`, the inhibition is 53.8% (active). For `Cc1cc(C)nc(/N=C2\NC(=O)CC(C(=O)O)N2c2ccc(F)c(Cl)c2)n1` (configuration not stated), the inhibition is -5.5% (inactive). For `COc1cc(=O)n(C)c2cc(N(C)C)ccc12` the value was 6.9% (inactive); for `COC(=O)CCc1c(C)c(C(=O)c2ccc(F)cc2)c2ccccn12`, 6.2% (inactive); for `CC1CN(c2nc3ccccc3cc2-c2ccccc2)CC(C)O1` (configuration not stated), 5.7% (inactive). Take `COC1(NS(=O)(=O)c2ccc(Br)cc2)C(C)=CC(=O)C=C1C`: the inhibition is 55.3% (active). For `CCN=c1scc(C)n1/N=C/c1ccsc1`, the inhibition was 2.6% (inactive). For `CC(=O)c1ccc(NC2OC(C)C(O)C(O)C2O)cc1` (configuration not stated) the value was 20.1% (inactive); for `CCOC(=O)c1cccc(NC(=O)CCc2ccccc2)c1`, -0.6% (inactive).

`CCN1CCN(c2cc(C)c3cc(NC(=O)c4ccc(Br)o4)ccc3n2)CC1`: the inhibition is -5.1% (inactive). As to `COCCN(C(=O)CSc1nnc(-c2ccccc2F)n1C)c1c(N)n(Cc2ccccc2)c(=O)[nH]c1=O`, the inhibition was -3.1% (inactive). `OC(c1ccccc1)c1nc2ccccc2s1` (configuration not stated): the inhibition was 6% (inactive). With `COC(=O)c1ccccc1NC(=S)N1CCN(c2ccccn2)CC1`, the inhibition was 5.5% (inactive). For `CC1(C)C(=O)Nc2ccccc2N1C(=O)COc1cccnc1[N+](=O)[O-]` the value was -1.5% (inactive); for `CC1OC(Nc2cccc3ccccc23)C(O)C(O)C1O` (configuration not stated), 60.5% (active); for `COc1ccc(C(=O)Cn2c(Br)nc3c2c(=O)n(C)c(=O)n3C)cc1`, -3% (inactive). For `Cc1ccc2oc(=O)c(/C=C(\O)CC(C)C)nc2c1` the value was 10.4% (inactive); for `Cc1cc(=O)[nH]c2c(N=Nc3ccc(O)cc3)c(N)nn12`, 45.7% (inactive); for `N#C/C=C\Oc1ccc(Cl)cc1N`, 57.9% (active). For `Cc1ccccc1-n1c(=O)cc(N2CCC3(CC2)OCCO3)[nH]c1=O` the value was 7% (inactive); for `S=C(NCCc1ccncc1)Nc1cccc2ccccc12`, 18.9% (inactive); for `O=C(Cn1c(NCCCO)nc2ccccc21)c1cccc(Br)c1`, 4.9% (inactive).

Consider `Cc1ccc(-c2nnn(CC(=O)N(CC3CCCO3)C(C(=O)NCC3CCCO3)c3ccc(F)cc3)n2)o1` (configuration not stated), for which the inhibition is 2.7% (inactive).

As to `CCN1C(=O)/C(=C/C=C2/Sc3ccc4ccccc4c3N2CCO)SC1=S`, the inhibition is -5.4% (inactive). Consider `COc1ccc(CCn2c(N)c(C(=O)NCc3ccco3)c3nc4ccccc4nc32)cc1OC`, for which the inhibition was 51.6% (active).

Regarding `NC(=O)NNC1=Nc2cccc3cccc1c23`, the inhibition was 8.5% (inactive). For `Cc1ccc(C(=O)OCC(=O)Nc2ccccc2C(F)(F)F)cc1S(=O)(=O)N1CCOCC1` the value was 3.2% (inactive). For the compound `Cc1ccc(C(=O)N/N=C/c2ccc(N3CCOCC3)cc2)c(C)c1`, the inhibition was -8% (inactive). Take `O=C(CS(=O)CC(=O)N(c1cccc(F)c1)C(C(=O)NC1CCCCC1)c1ccco1)Nc1ccc(F)cc1` (configuration not stated): the inhibition is -6.4% (inactive). In the case of `CCOc1ccc(N2C(=O)/C(=C/c3ccc(C)o3)N(C)C2=S)cc1`, the inhibition is 43.2% (inactive). For the compound `COc1ccc(S(=O)(=O)N2CCN(CC(=O)Nc3ccc(F)c(F)c3)CC2)cc1`, the inhibition was -16.5% (inactive). For the compound `CC(C)CC1C(C#N)=C(N)OC2=C1C(=O)CC(c1ccccc1)C2` (configuration not stated), the inhibition was 57% (active). Regarding `CC(C)c1ccc(OC(=O)NCCO)cc1`, the inhibition was 9.1% (inactive). In the case of `Clc1cccc(OCCn2cncn2)c1Cl`, the inhibition was -4.8% (inactive).

The record behind these values is PubChem BioAssay AID1220 (Sanford-Burnham Center for Chemical Genomics, 2008).
